Test results published in PubChem BioAssay AID493200 (National Center for Advancing Translational Sciences (NCATS), 2011).
Inconclusive results are not listed. Active and inactive are the calls of the source. Calls follow the shape of the dose curve; as a rule, active = well fitted activation curve with a large enough effect; inconclusive = small, poorly fitted or top-dose-only effect; inactive = no such curve, though single readings can be large or run the other way.

Assay: qHTS Assay for Rab9 Promoter Activators: Initial hit validation from the primary screen
Conditions: Huh7 Rab9 promoter luciferase reporter, 24 h; series mostly up to 46.1 µM
How it was run: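 Luciferase signal, read 10 min after Amplite reagent, reports Rab9 promoter activation. Compounds in DMSO were applied for 24 h at 37C to Rab9-luciferase Huh7 cells, pre-incubated 2 h in reduced-serum medium with 10% FBS.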
Potency is read from the fitted curve at half-maximal effect.

Potency, inactive:
COc1ccccc1OCCCC(=O)NCc1ccco1
COc1cccc(C2Nc3ccccc3NC3=C2C(=O)CC(C)(C)C3)c1 (centres undefined)
CC(Sc1ncnc2c1cnn2-c1ccccc1)C(=O)Nc1ccc(N2CCOCC2)cc1 (centres undefined)
COC(=O)c1sccc1NC(=S)OC
O=CN1CCN(C(=O)c2ccccc2Cl)CC1
COc1ccc(-c2csc(N(CCCN(C)C)C(=O)c3ccccc3C)n2)cc1
CCCN(CCC)CCCNC(=O)c1cc2cc3ccc(Cl)cc3nc2o1
CCOC(=O)c1ccccc1NC(=O)CSc1nnc(Cc2cccn2C)n1-c1ccc(F)cc1
Cc1ccc(C(=O)Nc2nnc(S(=O)(=O)N3CCOCC3)s2)cc1
COc1cccc(CNC(=O)CN(c2cc(C)cc(C)c2)S(=O)(=O)c2c(C)noc2C)c1
CCN(Cc1nc2cc(Cl)ccc2c(=O)[nH]1)C(=O)C1CC(=O)N(c2cccc3ccccc23)C1 (centres undefined)
O=C(CSc1nnc(Cc2cc(=O)[nH]c(=O)[nH]2)n1-c1ccc(Cl)cc1)NC1CCCC1
Cc1ccc(C)c(Nc2cc(C)nc3ncnn23)c1
COc1ccc2oc(=O)c(C(=O)NC(C)c3ccccc3)cc2c1 (centres undefined)
CCc1cc2c(N=Nc3c(O)[nH]c4ccccc34)ncnc2s1
Cc1ccccc1NC(=O)CSc1ccc(-c2cccnc2)nn1
Cc1cccc(N2CCN(C(=S)c3ccccc3)CC2)c1
Cc1noc(/C=C/N(C)C)c1S(=O)(=O)N1CCCC(C(=O)N2CCCCC2)C1 (centres undefined)
CCC(C)(C)NC(=O)C(c1ccc(OC)cc1)N(Cc1cccs1)C(=O)CCC(=O)Nc1cc(C)on1 (centres undefined)
COc1cccc(C(C(=O)NC2CCCC2)N(CCC(C)C)C(=O)CCC(=O)Nc2cc(C)on2)c1 (centres undefined)
O=[N+]([O-])c1cnccc1Nc1ccc(F)cc1
Cc1ccccc1NC(=O)Cc1nc(COC(=O)CC(C)c2ccccc2)cs1 (centres undefined)
O=C(O)C1=CC[C@@H](c2ccc(Cl)cc2)N(S(=O)(=O)c2ccc(Cl)cc2)[C@H]1c1ccccc1
CCOC(=O)c1ccc(NC(=O)Oc2cc(C)c(Cl)cc2C(C)C)cc1
C=CCn1c(C)nnc1SCC(=O)Nc1nccs1

Potency, active:
COc1ccc(-c2nnc(SCC(=O)/C(C#N)=C(\C)N)o2)cc1 315 nM
N#CC/C(N)=N/NC(=O)CCCNc1ncc(C(F)(F)F)cc1Cl 19900 nM
COc1ccc(-c2csc(Nc3ncccn3)n2)cc1C 281 nM
Cc1nnc2n(c1=O)N=C(c1ccc(Cl)cc1)CS2 888 nM
Cc1ccc(NC(=O)NC(=O)c2ccccc2)cc1F 445 nM
CCC(=O)NC(=S)Nc1ccc(N2CCOCC2)cc1 39700 nM
O=C(Nc1ccc(-c2nc3cccnc3s2)cc1)c1ccc(Cl)nc1 888 nM
O=C(CCN1C(=O)c2ccccc2C1=O)Nc1ccc(-c2nc3ccccc3s2)cc1 281 nM
O=C(CSc1nnc(-c2ccccc2)o1)Nc1ccccc1F 112 nM
